Screening data: PubChem BioAssay, National Center for Advancing Translational Sciences (NCATS)
PI4K2A block = PI4K2A (human) kinase inhibition; Q9BTU6; purified PI4K2A, ADP-Glo luminescence, 1 h; active compounds read low; activity change, negative = inhibition, % at 76.9 µM; 0.13% of 420,000 active; in the data active means activity change below about -50%; inconclusive means mostly about -30% to -49%;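 further: -100% = wells without enzyme as full effect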
Target sequence (Q9BTU6 whole entry, looked up): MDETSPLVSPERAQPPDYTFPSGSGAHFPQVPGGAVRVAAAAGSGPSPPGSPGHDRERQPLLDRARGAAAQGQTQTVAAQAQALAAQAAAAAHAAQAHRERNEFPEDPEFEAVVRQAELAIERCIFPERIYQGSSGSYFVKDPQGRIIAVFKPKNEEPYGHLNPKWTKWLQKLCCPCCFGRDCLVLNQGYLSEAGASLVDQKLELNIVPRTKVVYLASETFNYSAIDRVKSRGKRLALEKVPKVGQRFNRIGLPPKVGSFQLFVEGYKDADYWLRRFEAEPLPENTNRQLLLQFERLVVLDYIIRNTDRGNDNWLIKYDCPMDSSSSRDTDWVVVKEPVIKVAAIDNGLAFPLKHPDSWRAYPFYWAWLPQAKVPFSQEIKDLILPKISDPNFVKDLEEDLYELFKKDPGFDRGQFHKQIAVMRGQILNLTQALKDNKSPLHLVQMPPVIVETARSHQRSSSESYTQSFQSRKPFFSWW
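PI4K2A activity was measured by ADP-Glo luminescence: enzyme (4 ug/mL stock) and phosphatidylinositol (1.2 mM stock) in Tris pH 7.5/MgCl2/EGTA/Triton X-100 buffer were reacted with ATP (300 microM stock) for one hour at ambient temperature.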
PI5P4K alpha inh = PI5P4K alpha (human) kinase inhibition; P48426; PI5P4Kalpha enzyme, ADP-Glo luminescence, 60 min; active compounds read low; max response, %; 1.2% of 330,000 active; active means max response of -50% or lower; inconclusive means between -30% and -50%; inactive means -30% or higher; further: value at the top dose of about 77 µM
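ADP-Glo luminescence end-point after a 60 min room-temperature kinase reaction. PI5P4Kalpha and substrate in HEPES pH 7.4 buffer with EGTA, 0.1% CHAPS and 5% DMSO; ATP at 5 microM final.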
Six1-Eya2 blk = inhibitors of human Six1/Eya2 interaction; Q15475+O00167; AlphaScreen GST-Six1/His-Eya2 binding, biochemical; active compounds read low; activity change, % (no concentration beside the values); 0.56% of 360,000 active
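AlphaScreen with GST-Six1 and His-Eya2 (5X mix: 250 nM and 500 nM), glutathione donor and nickel acceptor beads; buffer 50 mM Tris pH 8.0, 300 mM NaCl, 1 mM TCEP; 1 h at 37 C in the dark.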
Akt phos inh = blocks phosphorylation of Akt | AID 651550 | Neuro2A IGF-stimulated pAkt S473 HTRF, 20 min; active compounds read low | 0.32% of 360,000 active | activity change, % for hits at 50 µM; in the data active means activity change below about -80%; inconclusive means mostly about -51% to -80%
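Single-point screen (50 µM final compound) in Neuro2A cells stimulated 20 min with 6 nM IGF at 37 deg C. After lysis, Ser473-phosphorylated Akt read by HTRF (ex 330 nm, em 615/665 nm) as the 665/615 ratio.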
CtBP-E1A inh = blocks the CtBP interaction with E1A; AlphaScreen GST-E1A/His-CtBP binding, 1536-well; active compounds read low; activity change, % (no concentration beside the values); 0.49% of 340,000 active
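AlphaScreen with 125 nM GST-E1A and 125 nM His-CtBP (5X stocks) in Tris pH 8.0, 300 mM NaCl, BSA, Tween 20, TCEP. Compounds preincubated 2 h at 37 deg C, then glutathione donor/nickel acceptor beads added for 1 h at 37 deg C in dark.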
ADP-Glo counter = counter-screen for PI5P4K inhibitors: ADP-Glo detection interference, no enzyme | shares compounds with PI5P4K alpha inh | 1,100 tested, under 10 active | Potency, µM (highest dose often 76.9 µM), for inactives: at the highest dose activity change, negative = inhibition, most hits filed as inhibitors | AID 743285 | ADP-Glo detection counter-screen, luciferase luminescence, no enzyme; active means well fitted curve in the direction sought with a large enough effect; inconclusive means small, poorly fitted or top-dose-only effect, or another doubt; inactive means no such curve, though single readings can be large or run the other way
* marks the source's active call; other numbers are inactive results; i = inactive; ? = inconclusive; · = no result shown. This is a sample that favours compounds with a hit; in the whole collection about 1.8% have one here. Unless noted, no stated cut-off is given here; in the data, active means activity change below about -65%; inconclusive means mostly about -30% to -63%; inactive means weaker than that. Unless noted, on the % scale 0 is the no-effect control and ±100 the full control effect.

SMILES	PI4K2A block	PI5P4K alpha inh	Six1-Eya2 blk	Akt phos inh	CtBP-E1A inh	ADP-Glo counter
O=C(NNC(=S)Nc1ccccc1)c1ccncc1	5.7	-5.8	-0.5	i	-0.8	·
Cc1ccc(-c2csc(NC(=O)c3ccno3)n2)cc1	-8.5	-53.2*	-15.1	i	0.4	-3.1%
COc1ccccc1Cc1c(-c2ccco2)nc2ccc(Br)cn12	-21.8	-56.1*	?	i	-5.3	-5.0%
COc1ccc(CCNC(=O)c2ccc(COc3ccccc3OC)o2)cc1	-1.1	-2.2	4.4	i	·	·
Nc1sc2c(c1C(=O)c1ccccc1)CCCC2	1.2	-50.6*	-2.9	i	1.4	-6.5%
Cc1ccc2nc(NC(=O)C3CCN(S(=O)(=O)c4cc([N+](=O)[O-])ccc4Cl)CC3)sc2c1	-6.0	-52.5*	-17.5	i	?	1.9%
COCCn1c(NC(=S)NC(=O)C23CC4CC(CC(C4)C2)C3)cc(=O)[nH]c1=O	-2.9	?	2.1	i	4.0	·
NC(Cc1ccc(C(F)(F)F)cc1)c1csc(NC(=O)Nc2ccccc2)n1 (stereo unspecified)	-1.5	-56.0*	4.1	i	2.2	-2.2%
O=C(Nc1ccccc1F)c1cnccn1	-1.2	5.8	0.2	i	-11.9	·
CC(Cc1cccs1)NC(=O)Nc1ccc(Cl)cc1 (stereo unspecified)	0.6	-0.4	-4.9	i	1.2	·
C/C(=N\NC(=O)c1cccc(S(=O)(=O)N2CCCCC2)c1)c1ccc(C)o1	-3.0	2.7	-17.6	i	-2.7	·
Clc1ccc2nc(-c3ccco3)c(Cc3ccccc3)n2c1	-26.9	-64.5*	?	i	-26.4	0.8%
Cc1ccc(/C=N/n2c(-c3ccccc3)n[nH]c2=S)cc1	3.2	-1.9	-3.5	i	-12.2	·
COc1cc(/C=N/n2c(-c3ccccc3)n[nH]c2=S)cc(OC)c1O	7.4	-21.5	-7.4	i	-6.2	·
CC1CC(=O)N(CCc2ccccc2)C(=O)C1	3.5	-3.6	-7.3	i	-9.6	·
CC1CCCC(C)N1C(=O)COC(=O)CNC(=O)c1ccccc1 (stereo unspecified)	1.6	-3.5	-0.5	i	20.1	-1.3%
COc1ccc(Cl)cc1NC(=O)CSc1nc2sccc2c(=O)[nH]1	1.3	-53.5*	-13.2	i	-7.7	1.9%
CCOc1ccc(CCNS(=O)(=O)c2ccc3c(c2)NC(=O)CO3)cc1OCC	-0.9	-8.6	2.0	i	-9.7	·
CC(=O)c1ccc(OCc2c(-c3ccccc3)nnn2CC(=O)NS(=O)(=O)c2ccccc2C)cc1	-4.3	-50.7*	-0.4	i	-3.7	-3.6%
COc1ccccc1-c1nnc(Nc2nc3c(OC)cccc3s2)o1	0.9	-10.2	2.6	i	-4.5	·
FC(F)(F)c1cccc(N2CCN(C(=S)NCC3CCCO3)CC2)c1 (stereo unspecified)	8.6	0.2	-3.6	i	0.0	·
COc1cccc(CNC(=O)CN2c3cccc4cccc(c34)S2(=O)=O)c1	-10.5	-64.5*	-4.5	i	1.3	-6.5%
CC(C)c1ccc(NC2CCCN(C(=O)c3cccs3)C2)cc1 (stereo unspecified)	6.6	14.6	-22.6	i	-13.5	·
CC1=NN(c2nc(-c3ccc(Cl)cc3)cs2)C(=O)C1	-14.6	-66.7*	5.5	i	12.2	-7.6%
Fc1cccc(Cc2c(-c3ccco3)nc3ccc(Cl)cn23)c1	-28.4	-50.7*	?	i	-3.3	-3.7%
SMILES	PI4K2A block	PI5P4K alpha inh	Six1-Eya2 blk	Akt phos inh	CtBP-E1A inh	ADP-Glo counter
CCCCNC(=O)CSc1nc2ccccc2nc1Cc1ccc(C)cc1	-0.9	·	·	·	·	·
CCC(C(=O)N1CCN(c2cc(C)ccc2C)CC1)n1nc(C)n2c(cc3occc32)c1=O (stereo unspecified)	0.1	·	·	·	·	·
Cc1cc([N+](=O)[O-])cc2c1NC(c1ccccn1)C1CC=CC21 (stereo unspecified)	-7.7	-70.8*	-20.7	i	-10.0	-4.4%
Cc1cc(C(=O)Nc2cccc3c2O[C@@H](CN(C)S(=O)(=O)c2ccccc2)[C@H](C)CN([C@@H](C)CO)C3=O)n(C)n1	0.3	-1.1	-1.7	i	4.5	·
Clc1ccc(-c2nnc(-c3ccco3)nc2N2CCCCC2)cc1	0.9	-67.2*	-12.0	i	-21.6	-4.7%
CC(=O)Nc1nc2ccc(C(=O)NCCOC(=O)C3CCCCC3)cc2s1	0.9	0.7	-8.1	i	-23.3	·
Cc1nc(CS(=O)(=O)c2ccccc2)cc(N2CCOCC2)n1	-3.1	-56.8*	25.7	i	2.4	-10.8%
Cc1n[nH]c(=S)n(NC(=O)CC(=O)Nn2c(=S)[nH]nc(C)c2=O)c1=O	4.8	10.3	-87.3*	i	24.0	·
CCCCOc1ccc(NC(=S)Nc2cc(C)nc(SCCCC)n2)cc1	-20.1	10.2	4.4	i	21.1	·
Cc1ccccc1CNC1CCCCC1	-6.2	3.9	1.3	i	18.1	·
O=C(CCn1nnc2ccccc21)Nc1nnc(Cc2ccccc2)s1	-4.2	-52.6*	-3.4	i	-14.8	0.6%
CC(=O)c1cccc(NC(=O)CSc2ccc(-c3ccco3)nn2)c1	-16.6	?	-26.5	i	-2.9	·
Fc1cccc(Cc2c(-c3ccccc3)nc3ccc(Br)cn23)c1	-2.7	-7.1	5.6	i	-1.3	·
CCC(=O)NC(c1ccco1)c1cc(Cl)c2ccccc2c1O (stereo unspecified)	-5.9	·	·	·	·	·
O=C(O)c1ccc(-c2nc(-c3ccccc3)c(-c3ccccc3)[nH]2)cc1	0.8	-6.4	-11.8	i	0.7	·
CC(C)C(=O)N1CCN(c2ccccc2NC(=O)c2ccco2)CC1	413.3	-58.8*	-4.2	i	-1.5	2.3%
COc1ccc2c(c1)CNC2CS(=O)(=O)NCc1ccc(F)cc1 (stereo unspecified)	-3.4	·	·	·	·	·
COc1ccc(/C=N/N(CCC(=O)NC(C)(C)C)C2=NS(=O)(=O)c3ccccc32)cc1	4.0	18.5	-10.9	i	-3.5	·
C#CCOCCOCCOCCNc1nc(N2CCOCC2)nc(N2CCN(C(=O)[C@H](CCCN=C(N)N)n3cc(C(N)[C@@H](C)CC)nn3)CC2)n1 (stereo partly specified)	-2.8	2.9	4.1	i	-1.3	·
CNC(=O)c1nc(C)n(-c2ccc(Cl)cc2Cl)n1	-1.1	-92.6*	5.4	i	7.8	-7.0%
Cc1ccc(C2=NOC(C)(c3nnc(-c4ccncc4)o3)C2)cc1 (stereo unspecified)	-0.7	-3.2	3.7	i	-1.4	·
CC(C)C(=O)Nc1c2c(nc3c1CCC3)CCCC2	-1.3	-0.2	7.2	i	-3.2	·
CCCCCCn1nc(C(=O)N(CC(C)C)c2c(N)n(CCCC)c(=O)[nH]c2=O)c2ccccc2c1=O	0.6	-5.5	-0.7	i	4.0	·
